The campaign covered roughly 48,000 compounds. About 13,000 (27%) showed an effect of 50% or more. The list shows a part of the results.
What follows are molecules tested on Wolbachia pipientis (assay: Anti-Wolbachia Cell-Based Screen). Conditions: 5 µM.
Format: functional
Design: scale not given: in the data most compounds retested in dose-response had high values

SMILES | Percent Effect
OC1(CN2CCCC2)CCCN(Cc2cnc(-c3ccccc3)nc2)C1 (stereo unspecified) | 1.78%
Cc1nc(C)n(CC2CCCCN2CC(=O)Nc2ccncc2)n1 (stereo unspecified) | -2.552%
CN1CC2(CCN(Cc3ncc[nH]3)CC2)CC1=O | -5.481%
N[C@@H]1CC[C@@H]1NC(=O)c1ccccc1OC(F)(F)C(F)F | -9.663%
Cc1ccc(N2CC[C@H]3OCC[C@@]3(C(=O)N3CCCC3)C2)nn1 | 99.3%
Cc1cccc(CN2C(=O)CCC23CCN(C(=O)N2CCCC2)CC3)n1.O=C(O)C(F)(F)F | 96.5%
CC(C)SCC(=O)NCc1cc2n(n1)CCCN(C1CCCCC1)C2 | 96.57%
CCc1nc(CN2CCCC(N(C)CCc3cccs3)C2)no1 (stereo unspecified) | 105.7%
Cc1ccc(CN2CC(O)CN(C(=O)OCC(C)C)CC2=O)cc1 (stereo unspecified) | 102.7%
Cc1nc(CN(C)C2CCN(CCc3ccccn3)C2)no1 (stereo unspecified) | 113.1%
CC(c1cccc(-c2ncccc2C#N)c1)N(C)C (stereo unspecified) | 104.1%
CCN(C)C(=O)C1(c2ccc(F)cc2F)CCC1 | -1.611%
Nc1cc(CCCNC(=O)NC2CC2)nn1-c1ccccc1 | -28.53%
CC(C)C(=O)Nc1ccc2c(c1)ncn2CC(=O)NCCN(C)C | 87.82%
N#Cc1cccc(CN2Cc3nccn3CC(COCC3CC3)C2)c1.O=C(O)C(F)(F)F (stereo unspecified) | 104.1%
COC(=O)NCCC(=O)NCC1(c2cccc(Cl)c2)CC1 | 6.503%
CC(C)c1ccc(O)c(C(=O)NCc2cc[nH]n2)c1 | -15.09%
CC(C)c1cc(C(=O)NCC(O)C2CCOCC2)nn1C(C)(C)C (stereo unspecified) | -4.207%
CNS(=O)(=O)CC(=O)NC(C)Cc1ccc(-c2ccccc2)cc1 (stereo unspecified) | -4.402%
CC(OCC1CC1)C(=O)N1CCCN(Cc2nccn2C)CC1 (stereo unspecified) | 15.71%
O=C(NCCNC(=O)C1CC1)c1sccc1Br | 0.3352%
O=C1N(c2ccsc2)CCC12CCCN(c1ccccn1)C2 (stereo unspecified) | 116.3%

SMILES | Percent Effect
Cc1nccn1C1CCCN(C(=O)C2=NN(C)C(=O)CC2)C1 (stereo unspecified) | -2.156%
Cc1ccc(Cl)c2c1C1(NC(=O)c3cccnc3N1)C(=O)N2 (stereo unspecified) | -5.673%
Cc1cnn(CC2CCCN2Cc2ncc(-c3ccccc3)o2)c1 (stereo unspecified) | -2.575%
CCC(CC)c1cc(CNC(=O)N2CCC[C@@H]2CO)on1 | -2.754%
CN(C)C(=O)CN1CCC2(CCN(Cc3nccs3)CC2)C1=O.O=C(O)C(F)(F)F | -19.71%
O=C(NS(=O)(=O)c1cccc(F)c1)c1ccccc1F | -17.84%
CCOCC1CN(CC2CCC2)Cc2nnn(CC3CC3)c21 (stereo unspecified) | 111.4%
O=C(Nc1cccnc1)[C@H]1CN(Cc2ccccn2)C[C@H]2OCC[C@@H]12.O=C(O)C(F)(F)F.O=C(O)C(F)(F)F | -14.96%
O=C(NC1CC(=O)N(C2Cc3ccccc3C2)C1)c1cnccn1 (stereo unspecified) | -14.57%
CCCn1nnnc1CSc1nccn1Cc1ccccn1 | -4.795%
c1cn(-c2ccc(CN3CCCC3)cc2)c(-c2cc3n(n2)CCNC3)n1 | 4.696%
Cc1nccn1-c1cncc(C2CCCN2Cc2cccnc2)n1 (stereo unspecified) | 117.3%
O=C(c1ccc(F)cc1F)N1C[C@@H](O)[C@H](N2CCOCC2)C1 | 7.48%
CCc1nc2n(n1)CC(NCc1nc3ccccc3nc1C)CC2 (stereo unspecified) | -12.92%
Cc1ccc(CNC(=O)CN2CCN(CC(O)c3ccco3)CC2)cc1.Cl.Cl (stereo unspecified) | 0.6703%
Cn1cc(-c2nnc3sc(C4CC4)nn23)cn1 | 89.59%
CC(C)c1nnc(N2C[C@@H]3CC[C@H](C2)N(Cc2ccccc2)C3)s1 | 104.2%
CCOc1cc(CNCCCn2ccnc2)cc(Cl)c1OCC | -4.315%
CC(C)n1nc(CN2CCCC2=O)c2c1CN(C(=O)c1ccno1)C2 | 92.04%
CCOCC(=O)N1CC[C@H]2[C@@H]1CCC(=O)N2Cc1csc(C)n1 | 22.07%
CC(=O)N1CCN(C(=O)c2cnn(-c3ccccc3Cl)c2)CC1 | -0.729%
CCS(=O)(=O)CC(=O)Nc1cc(-c2cccc(F)c2F)n[nH]1 | 100.6%

SMILES | Percent Effect
Cn1c(SCC(=O)NC(C)(C#N)C2CC2)nc2ccccc21 (stereo unspecified) | -4.187%
CNC(=O)c1cnc(/C=C/c2cc(OC)c3c(c2)OCCO3)s1 | 15.86%
CCS(=O)(=O)N1CCCC2(CCCN2Cc2cccc(Cl)c2)C1.O=C(O)C(F)(F)F (stereo unspecified) | -14.69%
Cn1cnc2c1CCN(CC(=O)N(Cc1ccccc1F)C1CC1)C2 | -0.08141%
CN1CC=C(CCN(C)C(=O)CCc2ccccc2)CC1 | 90.24%
COC(=O)c1ccccc1C(=O)N(CCN(C)C)Cc1sccc1C | -10.61%
CC(=O)NCc1ccc(S(=O)(=O)NC(=O)c2ccc3c(c2)COC3)cc1 | -5.848%
Cc1csc([C@@H]2C[C@@H]3CCN(Cc4cnn(C)c4)C[C@H]3O2)n1 | -7.419%
O=C(Cc1ccsc1)N1CCN(CC2CC2)c2ncccc2C1.O=C(O)C(F)(F)F | -24.66%
CC(C)CN1CC(c2nc(-c3ccsc3)c[nH]2)CC1=O (stereo unspecified) | -7.374%
Cc1noc(C2CCN(C(=O)c3cc(Cl)c(Cl)n3C)CC2)n1 | -8.55%
CC(=O)N1CCC(c2nc3ccc(C)cn3n2)CC1 | 109.2%
CCc1ccc(C(NC(=O)CCS(C)(=O)=O)C(C)(C)C)o1 (stereo unspecified) | 18.74%
CN(Cc1ccccc1)c1ncccc1CNC1CCCC1 | -55.14%
CNC(=O)COc1ccccc1CNC1CCc2nc(C)nn2C1 (stereo unspecified) | -0.6489%
COCC(c1ccccn1)N(C)C(=O)c1cc(-c2ccccc2O)n[nH]1 (stereo unspecified) | -8.202%
CC(C)CNC(=O)Nc1cccc(CN2CCOC2=O)c1 | -15.82%
Nc1ncc(C(=O)N2CCCC(N)CC2)c(-c2ccccc2)n1 (stereo unspecified) | -5.532%
COc1ccc(NC(C)C(=O)N2CCN(c3ncccn3)CC2)cn1 (stereo unspecified) | -16.98%
CN(Cc1ccno1)C(=O)c1cccc(CC2CCNCC2)c1 | -13.23%
Cc1cc2c(cc1Cl)C=CC1(CCN(CC(=O)NC3CCCC3)CC1)O2 | 121.2%
Cn1cc(Cl)c(C(=O)N2CCCN(C3Cc4ccccc4C3)CC2)n1 | 3%

Source: ChEMBL document CHEMBL3988442, “University of Dundee, Small-Polar-MMV Screening Library” (2021)
